Compound activity as filed in PubChem.
MEKK2wt PB1 HTS: modulators of MEK5 binding to wildtype MEKK2, primary screen, biochemical, multiplex bead flow cytometry, Alexa488-MEK5; AID 1531, 2009; Alexa488-MEK5 binding to MEKK2 WT; actives lie on both sides; Mitogen-activated protein kinase kinase kinase 2 (Homo sapiens), Q9Y2U5; 290,000 tested, 1.1% active; binding response (% of control), % at 10 µM; in the data active means binding response below about 67% or above about 130%
MEKK3 PB1 HTS: modulators of MEKK3-MEK5 PB1 binding, primary screen, biochemical, wildtype MEKK3, multiplex bead flow cytometry, Alexa488-MEK5 | binding response (% of control), % at 10 µM | bead-based flow cytometry, Alexa488-MEK5 binding to MEKK3; actives lie on both sides; 0 = blocked by unlabeled MEK5, 100 = vehicle | Mitogen-activated protein kinase kinase kinase 3 (Homo sapiens), Q99759 | AID 1529, 2009 | 290,000 tested, 1.4% active;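 active means binding response more than 3 SD above or below the average of its plate-row segment, actives on both sides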;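 further: Alexa488 bead fluorescence after subtracting the streptavidin-only scavenger bead signal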
UBC13 polyUb: UBC13 polyubiquitin chain formation inhibitors, primary screen, biochemical, TR-FRET, uHTS | Ubiquitin-conjugating enzyme E2 N (Homo sapiens), P61088 | inhibition, % at 20 µM | 330,000 tested, 0.47% active | AID 485273, 2010; in the data active means inhibition above about 45%, passing the limit was not always enough
Target sequence (P61088 whole entry, looked up): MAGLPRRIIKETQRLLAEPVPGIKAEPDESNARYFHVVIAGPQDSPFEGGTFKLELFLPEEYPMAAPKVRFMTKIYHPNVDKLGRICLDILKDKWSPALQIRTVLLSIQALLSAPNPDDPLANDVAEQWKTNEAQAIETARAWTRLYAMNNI
MEKK2 mut-MEK5: MEK5 binding signal on mutant MEKK2 PB1, primary screen, biochemical, multiplex bead flow cytometry, Alexa488-MEK5; percent response, % at 10 µM; 290,000 tested, 0.35% active; AID 1530, 2009; Alexa488-MEK5 binding to MEKK2 mutant; in the data active means percent response above about 24%, passing the limit was not always enough
MEKK2wt confirm: modulators of MEK5 binding to wildtype MEKK2, confirmation, biochemical, single concentration, multiplex bead flow cytometry. 5,900 tested, 2.4% active. shares compounds with MEKK3 PB1 HTS. binding response (% of control), % at 10 µM. AID 1892, 2009. Alexa488-MEK5 binding to MEKK2 WT; actives lie on both sides; in the data active means binding response below about 16% or above about 210%; inactive means in between
MEKK2mut-MEK5: mutant MEKK2 PB1-MEK5 binding signal retest – biochemical, single concentration, multiplex bead flow cytometry, confirmation. shares compounds with MEKK3 PB1 HTS. Alexa488-MEK5 binding to MEKK2 mutant. percent response, % at 10 µM. 5,900 tested, 2% active. AID 1893, 2009; in the data active means percent response mostly above about 71%, no sharp cut-off; inactive means mostly below about 38%;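 further: higher means compound restores mutant binding toward wildtype level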
MEKK3-MEK5 inh: MEKK3 wild-type PB1 binding to MEK5, inhibitors, confirmation, biochemical, bead multiplex flow cytometry, single concentration, wildtype; shares compounds with MEKK3 PB1 HTS; Alexa488-MEK5 binding to MEKK3; stronger effect = lower value; binding response (% of control), % at 10 µM; 5,900 tested, 1.8% active;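 active means binding response below 72% of control, or above a set upper limit, though filed actives all read lower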;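 further: 100% = DMSO only wells and 0% = binding blocked by excess unlabeled MEK5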
Active calls of the source: *; · = no result shown; [ ] = remark or other dose. Sampled rows, rich in hits. Any-hit rate of the full collection: about 2.3%.

SMILES	MEKK2wt PB1 HTS	MEKK3 PB1 HTS	UBC13 polyUb	MEKK2 mut-MEK5	MEKK2wt confirm	MEKK2mut-MEK5	MEKK3-MEK5 inh
CCc1ccc(NC(=O)CO/N=C(\C)c2cc3ccccc3o2)cc1	101	136*	4	-1	98	2	101
CCSC1=NCCN1S(=O)(=O)c1ccccc1	58	50*[inhibitor]	9	-16	103	-2	106
Cc1ccc(CN(C)C(=O)C2CCC(=O)N(C3CCCCCC3)C2)cc1 (configuration not stated)	99	96	-3	5	·	·	·
CC(=O)c1c(N2CCN(C)CC2)[nH]c(-c2ccccc2)nc1=S	23*	99	-1	47*	118	9	104
CCn1cc2nc(SCC(=O)Nc3ccccc3F)n(Cc3ccccc3)c(=O)c2n1	97	96	0	-6	·	·	·
Cc1ccc(C)c(S(=O)(=O)NCC(=O)OCC(=O)Nc2sccc2C(N)=O)c1	·	·	8	·	·	·	·
COCCNC(=O)Nc1ccc2nc(-c3cccs3)c(-c3cccs3)nc2c1	67*[inhibitor]	92	-3	-3	67	-18	90
COc1ccc(S(=O)(=O)N2CCCCC2)cc1NC(=O)CCCNC(=O)c1ccc(Cl)cc1	·	·	10	·	·	·	·
COc1cc(C2CC(=O)Oc3c(C(CCN4CCN(c5ccccc5)CC4)c4ccc(N(C)C)cc4)c(OC)cc(OC)c32)cc(OC)c1OC (configuration not stated)	127	112	-1	6	·	·	·
O=C(CN1C(=O)NC2(CCc3ccccc32)C1=O)Nc1ccccc1C(F)(F)F (configuration not stated)	·	·	-8	·	·	·	·
CCN1C/C(=C/c2ccc(N3CCOCC3)cc2)C(=O)/C(=C/c2ccc(N3CCOCC3)cc2)C1	26*[inhibitor]	93	·	-23	80	-11	92
Cc1cccc(OCC(=O)Nc2ccc3c(c2)OCO3)c1C	2.0*[inhibitor]	2.0*[inhibitor]	-6	-15	95	-10	99
FC(F)Sc1ccc(NC(=S)NC2CCC(NC(=S)Nc3ccc(SC(F)F)cc3)CC2)cc1 (configuration not stated)	145*	112	-6	9	131	12	104
CCC1CCCCN1C(=S)NC(=O)c1cccc([N+](=O)[O-])c1 (configuration not stated)	101	97	-2	3	·	·	·
COc1ccc2c(c1)c(C(C)=O)c(C)n2-c1ccccc1OC	·	·	-1	·	·	·	·
CC(=O)N1N=C(c2ccco2)CC1c1ccc(C)cc1 (configuration not stated)	110	135*	-10	1	103	1	105
O=c1c(Cl)c(N2CCN(c3ccc(F)cc3)CC2)cnn1C12CC3CC(CC(C3)C1)C2	100	148*	1	0	119	18	110
Cc1cc(C)c2sc(N(CCCN(C)C)C(=O)COc3ccc(Cl)cc3)nc2c1	246*	113	37	55*	192	50	104
Cc1ccc(-c2nnc(-n3nc(C)cc3C)c3ccccc23)cc1	104	137*	-3	0	95	-5	100
COc1ccc(CNC(=O)CCn2c(=O)oc3ccccc32)c(OC)c1	93	91	11	-11	·	·	·
CCc1ccc2c(c1)c1nnc(NN)nc1n2CC	118	164*	-5	2	94	-2	93
CCOC(=O)c1c(-c2ccc(OC)cc2)csc1/N=C/C1C(=O)CCCC1=O	95	100	4	-5	·	·	·
C/C(=N\NC(=O)CNC(=O)c1ccccc1F)c1ccco1	100	102	6	-1	·	·	·
CCCCOc1cccc(C(=O)NC(=S)Nc2cccc(NC(=O)c3ccccc3Cl)c2)c1	105	137*	-6	1	100	-3	102
Cc1ccc(C(C(=O)NC2CCCC2)N(C(=O)CNC(=O)c2cccs2)c2cccnc2)o1 (configuration not stated)	106	71*[inhibitor]	7	4	102	2	104
SMILES	MEKK2wt PB1 HTS	MEKK3 PB1 HTS	UBC13 polyUb	MEKK2 mut-MEK5	MEKK2wt confirm	MEKK2mut-MEK5	MEKK3-MEK5 inh
Cc1cccc(C(=O)N/C(=C\c2ccco2)C(=O)N2CCCC2)c1	98	96	-10	-1	·	·	·
Cc1ccc(CN2CC(C(=O)Nc3ccc(F)c([N+](=O)[O-])c3)CC2=O)cc1 (configuration not stated)	96	104	0	-2	·	·	·
N/C(=N\NS(=O)(=O)c1ccc(Cl)cc1)c1ccccn1	·	·	-2	·	·	·	·
CCOC(=O)C1=C(CC)Nc2ccccc2N=C1NC(=O)c1ccc(S(=O)(=O)N(C)C)cc1	98	102	-3	2	·	·	·
CC12CCC(C(=O)NNc3ccc([N+](=O)[O-])cc3)(OC1=O)C2(C)C (configuration not stated)	129	132*	0	29	103	4	104
Cc1cccc(CN2CCc3c([nH]c4ccccc34)C2)c1	106	101	5	10	·	·	·
O=C(Nc1ccc(S(=O)(=O)NCc2ccco2)cc1)C1CCCCC1	102	104	-16	3	·	·	·
COc1ccc(-c2cnnc(N/N=C/c3ccc(O)cc3)n2)cc1	117	128*	-22	0	102	3	100
COc1ccc(-c2cnnc(N/N=C/c3ccc(O)c(O)c3)n2)cc1	102	97	-16	0	·	·	·
Cc1ccc(NC(=S)N(Cc2ccco2)C2CCN(C(C)C)CC2)cc1	105	132*	11	1	104	5	99
CN(C)CCCN(C(=O)c1ccc(S(=O)(=O)N(C)C2CCCCC2)cc1)c1nc2ccc(F)cc2s1	163*	107	27	28*	160	36	104
CCS(=O)(=O)Nc1cccc(C2=NN(S(C)(=O)=O)C(c3ccccc3)C2)c1 (configuration not stated)	86	18*[inhibitor]	5	54*	72	-19	73
CCc1cccc2cc3c(N)c(C(=O)Nc4ccc(S(=O)(=O)N5CCCC5)cc4)sc3nc12	67	154*	·	4	87	-13	99
